Source: PubChem (NMMLSC)
The list is not random: actives were taken first. Their share in the collection is about 1.2%.
RGS4-Gao reg = modulates binding of RGS4 to human Galphao; P09471; Multiplexed bead flow cytometry; actives lie on both sides; binding response (% of control), % at 10 µM; 0.33% of 220,000 active; AID 1415; in the data active = binding response below about 49% or above about 150%; inactive = in between;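 note: fluorescent Galphao activated with aluminum fluoride binding bead-coupled RGS4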
Target sequence (P09471 whole entry, looked up): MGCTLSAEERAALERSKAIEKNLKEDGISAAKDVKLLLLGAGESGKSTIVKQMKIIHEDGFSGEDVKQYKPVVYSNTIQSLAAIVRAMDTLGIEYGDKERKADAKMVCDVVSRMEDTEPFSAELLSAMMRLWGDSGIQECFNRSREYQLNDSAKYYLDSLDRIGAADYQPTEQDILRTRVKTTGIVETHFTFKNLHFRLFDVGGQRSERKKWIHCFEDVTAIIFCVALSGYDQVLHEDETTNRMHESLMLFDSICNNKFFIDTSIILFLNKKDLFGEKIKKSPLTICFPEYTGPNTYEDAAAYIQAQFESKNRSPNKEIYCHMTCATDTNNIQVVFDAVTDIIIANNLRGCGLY
RGS16-Gao HTS = modulates binding between human RGS16 and Galphao; AID 1441; binding response (% of control), % at 10 µM; 0.38% of 220,000 active; bead-based flow cytometry RGS16-Galphao binding, fluorescence; actives lie on both sides;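 note: Galphao activated by GDP with aluminum fluoride before binding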
Target sequence (O15492 whole entry, looked up): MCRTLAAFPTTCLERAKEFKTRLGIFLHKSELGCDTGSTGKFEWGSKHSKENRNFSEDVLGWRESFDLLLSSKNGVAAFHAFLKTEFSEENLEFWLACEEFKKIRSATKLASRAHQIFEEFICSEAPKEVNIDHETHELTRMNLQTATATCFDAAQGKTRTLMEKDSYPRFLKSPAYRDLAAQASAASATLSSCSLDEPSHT
Target sequence (P09471 whole entry, looked up): as the sequence (P09471 whole entry, looked up) above
RGS7-Gao reg = human RGS7-Galphao interaction regulation. binding response (% of control), % at 10 µM. 0.35% of 220,000 active. P09471. Multiplexed bead flow cytometry, RGS7-Galphao binding; actives lie on both sides. AID 1439; in the data active = binding response below about 49% or above about 150%; inconclusive = no clear call, values can overlap the other calls; inactive = in between;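 note: fluorescent Galphao held in activated GDP-AlF4 state binding bead-coupled RGS7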
Avidin fluor = compound fluoresces at 488/530 nm on avidin beads; compound fluorescence 488/530 nm, flow cytometry; hits give high values; fluorescence (KMESF) at 10 µM; 0.38% of 220,000 active; in the data active = fluorescence above about 47
GSH fluor = compound fluoresces at 488/530 nm on GSH beads; fluorescence (KMESF) at 10 µM; GSH beads flow cytometry, compound fluorescence 488/530 nm; hits give high values; 0.25% of 190,000 active; in the data active = fluorescence above about 89;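 note: glutathione beads carrying GST-tagged Bcl family fusion proteins plus one bare bead set; values are compound well signal with DMSO vehicle wells as background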
RGS8-Gao reg = modulates binding of RGS8 to human Galphao; multiplexed bead flow cytometry; actives lie on both sides; response (percent of control binding), % at 10 µM; 0.34% of 220,000 active; in the data active = response below about 60% or above about 140%; inactive = in between;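 note: Galphao activated as the GDP aluminium fluoride complex binding bead-coupled RGS8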
RGS4-Gao HTS = regulators of human RGS4-Galphao interaction | shares compounds with RGS16-Gao HTS | RGS4–Galpha-o binding response, % at 10 µM | multiplexed bead flow cytometry, RGS–Galpha-o binding | 99% of 1,600 active;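 note: fluorescently labeled Galpha-o bound to GDP with aluminium fluoride binding biotinylated RGS beads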
Avidin counter = biotin-avidin bead binding disruption counter-screen | shares compounds with RGS16-Gao HTS | streptavidin beads, fluorescein-biotin binding, flow cytometry | inhibition, % at 10 µM | 1,700 tested, under 10 active;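 active = inhibition above 50%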;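 note: median green fluorescence of gated singlet beads compared with DMSO control wells; 0% = DMSO wells and 100% = complete loss of bead fluorescence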
RGS8-Gao single = confirmation of regulators of human RGS8-Galphao interaction; shares compounds with RGS16-Gao HTS; bead-based flow cytometry RGS8-Galphao binding, fluorescence; actives lie on both sides; binding response (% of control), % at 10 µM; 3% of 1,700 active; AID 1836; in the data active = binding response below about 72% or above about 130%; inactive = in between;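 note: Galphao activated as GDP AlF4 complex before binding bead RGS8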
RGS7-Gao single = confirmation of regulators of human RGS7-Galphao interaction. shares compounds with RGS16-Gao HTS. bead-based flow cytometry RGS7-Galphao binding; actives lie on both sides. response (percent of control binding), % at 10 µM. 7.8% of 1,700 active; in the data active = response below about 75% or above about 130%; inactive = in between;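 note: fluorescent Galphao activated with GDP and aluminum fluoride binding bead-coupled RGS7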
RGS16-Gao conf = confirmation of regulators of human RGS16-Galphao interaction. shares compounds with RGS16-Gao HTS. bead-based flow cytometry, RGS16-Galphao binding; actives lie on both sides. response (% of control binding), % at 10 µM. 4% of 1,700 active. AID 1838; in the data active = response below about 74% or above about 130%; inactive = in between;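 note: Galphao activated as the GDP aluminium fluoride complex binding bead-coupled RGS16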
RGS4-Gao confirm = confirmation of regulators of human RGS4-Galphao interaction; AID 1840; binding response (% of control), % at 10 µM; shares compounds with RGS16-Gao HTS; RGS4-Galphao binding, multiplexed bead flow cytometry; actives lie on both sides; 4% of 1,700 active; in the data active = binding response below about 74% or above about 130%; inactive = in between
RGS19-Gao single = RGS19-Galphao interaction regulation, single point confirmation | bead-based flow cytometry RGS19-Galphao binding; actives lie on both sides | shares compounds with RGS16-Gao HTS | response (percent of control binding), % at 10 µM | 5% of 1,700 active; in the data active = response below about 50% or above about 160%; inactive = in between;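 note: 100% = no compound control and 0% = blank background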
Numbers without * were called inactive; ? = inconclusive; / = no result shown; [ ] = remark or other dose. Unless noted, the rule behind the calls is not given here.

SMILES	RGS4-Gao reg	RGS16-Gao HTS	RGS7-Gao reg	Avidin fluor	GSH fluor	RGS8-Gao reg	RGS4-Gao HTS	Avidin counter	RGS8-Gao single	RGS7-Gao single	RGS16-Gao conf	RGS4-Gao confirm	RGS19-Gao single
CC(CNCC1CCCO1)COc1ccccc1 (stereo unspecified)	113	175	108	3	35	123	/	/	/	/	/	/	/
Cc1ccc(NC(=O)CN2C(=O)N/C(=C/c3cc(C)n(-c4ccc(C(=O)O)cc4)c3C)C2=O)cc1	103	100	100	10	19	99	/	/	/	/	/	/	/
COc1ccccc1C(=O)NN1C(=O)/C(=C/c2cccn2C)SC1=S	/	/	/	95*	/	/	/	-1	104	104	104	102	101
O=C(NC1=NCCS1)c1sc2cc(Cl)cc(Cl)c2c1Cl	103	110	105	25	8	101	/	/	/	/	/	/	/
COc1ccc2c(c1)c1ncn(CCCN3CCOCC3)c(=O)c1n2C	101	110	102	7	16	106	/	/	/	/	/	/	/
CN(C)C(=O)CSc1nc2ccccc2c(=O)[nH]1	127	109	277*[activator]	165*	24	97	127*	1	102	95	105	101	102
Cc1nc2ccccc2n1CCCOc1ccccc1	102	108	102	5	29	103	/	/	/	/	/	/	/
O=C(NC1=NCCS1)c1sc2ccccc2c1Cl	/	114	/	/	17	/	/	1	103	100	104	101	85
Cc1ccc(CN2CCN(/N=C/c3cccnc3)CC2)cc1	110	260*[activator]	110	6	12	125	110*	3	99	100	99	98	85
CCCCCC/C=C/c1ccc(OC)c([C@H]2[C@H]3C=CC[C@@H](C)[C@@H]3C(=O)N2Cc2ccccc2)c1	98	99	?	8	/	99	/	/	/	/	/	/	/
Cc1cccc(Nc2nc(-c3c(C)nc4ccccn34)cs2)c1	99	95	98	24	9	101	/	/	/	/	/	/	/
COc1ccc(CNC(=O)c2c(F)c(F)c(F)c(F)c2F)cc1	93	97	51	6	12	58*	93*	0	99	92	100	97	91
Cc1nn(-c2ccccc2)c(N)c1Sc1ccccc1[N+](=O)[O-]	94	97	97	16	15	97	/	/	/	/	/	/	/
Cc1cc(C(=O)CSc2ccc3c(c2)OCCO3)c(C)n1C1CC1	100	111	103	1	7	104	/	/	/	/	/	/	/
CCn1c(Cc2ccccc2)nnc1SCC(=O)Nc1ccc(C)cc1	97	108	100	5	16	100	/	/	/	/	/	/	/
CC(=O)CC1=NC(C)(C)Cc2ccccc21	29*	16*	24*	2	14	18*	/	-2	102	109	104	104	100
Cc1cccc(C)c1-n1c(C)nn(Cc2ccc([N+](=O)[O-])cc2)c1=O	99	99	96	8	13	99	/	/	/	/	/	/	/
CCN(CC)C(=O)CSc1nc(O)cc(=O)n1C	102	99	103	11	15	103	/	/	/	/	/	/	/
Cc1ccc([N+](=O)[O-])cc1NC(=O)/C=C/C(=O)O	96	96	?	8	/	101	/	/	/	/	/	/	/
Cc1ccc(/C=C/C(=O)N2CC(C)CC(C)C2)o1 (stereo unspecified)	98	92	100	2	21	93	/	/	/	/	/	/	/
O=C(CSc1ccc2ccccc2n1)NCc1ccc2c(c1)OCO2	21*	11*	?	0	11	14*	/	-4	103	107	106	102	101
CC1CCc2c(sc(NC(=O)COC(=O)c3ccccc3NCc3ccco3)c2C#N)C1 (stereo unspecified)	-5.5*	-59	-2.0*	-4	16	4.6*	/	-2	103	109	105	105	107
CCn1cc(CCC(=O)O)c(C)n1	142	158	143	24	15	146*[activator]	142*	-1	100	101	101	101	104
Cc1ccc(NCc2n[nH]c(=S)n2Cc2ccccc2)cc1Cl	111	103	167*[activator]	65*	11	98	111*	1	101	110	100	102	106
CS(=O)(=O)Nc1ccc(C(=O)NCCC2=CCCCC2)cc1	/	/	/	/	38	/	/	-2	102	105	102	101	101
SMILES	RGS4-Gao reg	RGS16-Gao HTS	RGS7-Gao reg	Avidin fluor	GSH fluor	RGS8-Gao reg	RGS4-Gao HTS	Avidin counter	RGS8-Gao single	RGS7-Gao single	RGS16-Gao conf	RGS4-Gao confirm	RGS19-Gao single
Cc1ccc(CN2CCN(/N=C/c3ccc(C(=O)O)cc3)CC2)cc1	100	98	98	14	9	100	/	/	/	/	/	/	/
COC(=O)c1cc(NC(=O)c2ccccc2)c(=O)oc1/C=C/Nc1ccc(Oc2ccccc2)cc1	215*[activator]	205*[activator]	211*[activator]	80*	161*	114	/	-1	125*[activator]	399*[activator]	260*[activator]	284*[activator]	420*[activator]
COc1cc(C(=O)N2CCC(O)(c3ccccc3)CC2)cc(OC)c1OC	/	/	/	/	13	/	/	-2	102	106	104	103	105
Cc1nccnc1Sc1ccccc1	102	100	?	6	/	101	/	/	/	/	/	/	/
COc1ccc(Cn2c(=O)n(Cc3ccco3)c(=N)c3c4c(sc32)COC(C)(C)C4)cc1	115	117	175*[activator]	125*	27	101	115*	2	102	100	104	102	97
COc1ccc(OCC2c3cc(OC)c(OC)cc3CCN2C(=O)C(C)C)cc1 (stereo unspecified)	101	112	105	11	16	104	/	/	/	/	/	/	/
COc1ccc(OC)c(C2=NOC(C(=O)Nc3cccc(C(C)=O)c3)C2)c1 (stereo unspecified)	157*[activator]	118	303*[activator]	413*	51	99	/	3	93	88	91	93	93
COC(=O)c1ccccc1OCCCCN1CC(C)OC(C)C1 (stereo unspecified)	113	102	254*[activator]	173*	9	99	113*	2	92	59*	83	70*	46*
